# Measurements as given in PubChem BioAssay (EPA / NIEHS).
# Records with an inconclusive call do not appear. Where a structure was tested more than once in an assay, its records may differ in their call. Calls of active or inactive are those of the source. How the source made its calls, unless noted: active means hit-call score of the fitted dose curve at least 0.9, where 1 is the maximum; inactive means score below 0.9.
# Columns and labels:
# [1] = biological target: Glucocorticoid receptor (Homo sapiens) (UniProt P04150); assay: ATG_GR_TRANS: Attagene TRANS-FACTORIAL HepG2 Assay for human Glucocorticoid Receptor (GR) (AID 2282978; active means hit-call score of the fitted dose curve at least 0.9, where 1 is the maximum;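 further: activators score as hits since higher reporter transcript over DMSO is fitted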); conditions: HepG2 Attagene TRANS GR reporter, mRNA transcription
# Glucocorticoid receptor (Homo sapiens), sequence (P04150 whole entry, looked up, the tested form may be a part): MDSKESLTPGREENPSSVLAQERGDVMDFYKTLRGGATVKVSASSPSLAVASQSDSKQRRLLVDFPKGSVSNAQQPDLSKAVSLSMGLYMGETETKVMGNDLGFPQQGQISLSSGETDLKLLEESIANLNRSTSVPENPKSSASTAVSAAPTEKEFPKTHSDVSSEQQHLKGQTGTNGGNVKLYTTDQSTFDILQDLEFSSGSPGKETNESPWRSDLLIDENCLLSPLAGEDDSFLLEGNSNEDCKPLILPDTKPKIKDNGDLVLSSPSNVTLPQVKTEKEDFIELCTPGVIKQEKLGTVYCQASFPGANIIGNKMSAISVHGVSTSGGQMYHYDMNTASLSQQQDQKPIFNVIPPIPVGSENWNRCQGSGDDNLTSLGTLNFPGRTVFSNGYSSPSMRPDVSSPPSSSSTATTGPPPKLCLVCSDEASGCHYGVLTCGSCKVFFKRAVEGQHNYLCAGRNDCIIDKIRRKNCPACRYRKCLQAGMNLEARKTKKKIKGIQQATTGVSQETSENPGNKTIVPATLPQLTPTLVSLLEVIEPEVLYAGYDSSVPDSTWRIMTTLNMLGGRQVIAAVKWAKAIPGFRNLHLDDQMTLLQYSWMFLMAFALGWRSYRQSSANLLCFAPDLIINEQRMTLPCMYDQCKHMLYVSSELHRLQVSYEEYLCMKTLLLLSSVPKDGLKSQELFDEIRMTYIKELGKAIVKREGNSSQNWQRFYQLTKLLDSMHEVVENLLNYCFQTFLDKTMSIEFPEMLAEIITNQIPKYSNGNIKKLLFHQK
# In short: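 Reporter transcript levels, detected by fluorescence after RT-PCR and capillary electrophoresis, served as the endpoint. HepG2 cells bearing transfected GAL4-UAS reporters responsive to NR-GAL4 chimeras were incubated with compound 24 h; DMSO defined baseline.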
# [2] = biological target: Bile acid receptor (Homo sapiens) (UniProt Q96RI1); assay: ATG_FXR_TRANS: Attagene TRANS-FACTORIAL HepG2 Assay for Farnesoid X Receptor (FXR) (AID 2282979; active means hit-call score of the fitted dose curve at least 0.9, where 1 is the maximum;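 further: hits raise reporter mRNA above DMSO so AC50 marks FXR activation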); conditions: HepG2 Attagene TRANS FXR-GAL4 reporter transcription
# Bile acid receptor (Homo sapiens), sequence (Q96RI1 whole entry, looked up, the tested form may be a part): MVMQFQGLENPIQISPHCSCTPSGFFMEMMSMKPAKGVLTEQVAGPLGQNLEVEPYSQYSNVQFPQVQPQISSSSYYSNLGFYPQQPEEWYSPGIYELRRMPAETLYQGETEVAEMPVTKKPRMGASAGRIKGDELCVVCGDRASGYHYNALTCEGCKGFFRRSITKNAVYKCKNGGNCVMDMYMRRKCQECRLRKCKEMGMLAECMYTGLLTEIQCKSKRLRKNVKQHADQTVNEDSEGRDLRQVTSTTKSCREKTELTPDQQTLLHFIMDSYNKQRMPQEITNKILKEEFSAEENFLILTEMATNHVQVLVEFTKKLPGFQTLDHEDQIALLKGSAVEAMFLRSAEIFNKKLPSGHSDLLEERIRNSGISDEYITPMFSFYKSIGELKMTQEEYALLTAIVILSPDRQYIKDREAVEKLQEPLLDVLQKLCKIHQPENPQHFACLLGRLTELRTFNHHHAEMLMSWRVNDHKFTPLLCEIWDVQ
# In short: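 Reporter transcripts from transfected HepG2 cells were measured 24 h after dosing, using RT-PCR with capillary electrophoresis of 6-FAM-labelled fragments. The read-out reflects activity of exogenous FXR-Gal4 chimera on GAL4-UAS units, with induction relative to DMSO.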
# [3] = biological target: Oxysterols receptor LXR-alpha (Homo sapiens) (UniProt Q13133); assay: ATG_LXRa_TRANS: Attagene TRANS-FACTORIAL HepG2 Assay for human Liver X Receptor alpha (LXRa) (AID 2282980; active means hit-call score of the fitted dose curve at least 0.9, where 1 is the maximum); conditions: HepG2 Attagene TRANS reporter, LXRa transactivation
# Oxysterols receptor LXR-alpha (Homo sapiens), sequence (Q13133 whole entry, looked up, the tested form may be a part): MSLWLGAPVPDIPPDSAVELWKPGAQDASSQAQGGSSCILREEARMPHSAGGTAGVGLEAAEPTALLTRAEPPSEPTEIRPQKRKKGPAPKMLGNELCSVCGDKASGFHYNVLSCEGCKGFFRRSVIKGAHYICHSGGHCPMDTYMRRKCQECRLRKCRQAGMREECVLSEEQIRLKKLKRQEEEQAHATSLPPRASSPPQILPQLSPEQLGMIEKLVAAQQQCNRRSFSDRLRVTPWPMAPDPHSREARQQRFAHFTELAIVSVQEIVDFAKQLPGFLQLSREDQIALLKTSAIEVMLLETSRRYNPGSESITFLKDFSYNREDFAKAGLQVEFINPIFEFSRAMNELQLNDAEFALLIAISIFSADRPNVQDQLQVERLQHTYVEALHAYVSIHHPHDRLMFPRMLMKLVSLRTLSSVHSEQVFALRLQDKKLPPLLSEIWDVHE
# In short: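 Chemical-induced reporter mRNA measured by RT-PCR with fluorescent labelling and capillary electrophoresis after 24 h dosing of transiently transfected HepG2 cells expressing exogenous NR-Gal4 chimeras; increases scored against DMSO baseline.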
# [4] = biological target: Oxysterols receptor LXR-beta (Homo sapiens) (UniProt P55055); assay: ATG_LXRb_TRANS: Attagene TRANS-FACTORIAL HepG2 Assay for human Liver X Receptor beta (LXRb) (AID 2282981; active means hit-call score of the fitted dose curve at least 0.9, where 1 is the maximum); conditions: HepG2 Attagene TRANS GAL4-LXRb reporter, mRNA
# Oxysterols receptor LXR-beta (Homo sapiens), sequence (P55055 whole entry, looked up, the tested form may be a part): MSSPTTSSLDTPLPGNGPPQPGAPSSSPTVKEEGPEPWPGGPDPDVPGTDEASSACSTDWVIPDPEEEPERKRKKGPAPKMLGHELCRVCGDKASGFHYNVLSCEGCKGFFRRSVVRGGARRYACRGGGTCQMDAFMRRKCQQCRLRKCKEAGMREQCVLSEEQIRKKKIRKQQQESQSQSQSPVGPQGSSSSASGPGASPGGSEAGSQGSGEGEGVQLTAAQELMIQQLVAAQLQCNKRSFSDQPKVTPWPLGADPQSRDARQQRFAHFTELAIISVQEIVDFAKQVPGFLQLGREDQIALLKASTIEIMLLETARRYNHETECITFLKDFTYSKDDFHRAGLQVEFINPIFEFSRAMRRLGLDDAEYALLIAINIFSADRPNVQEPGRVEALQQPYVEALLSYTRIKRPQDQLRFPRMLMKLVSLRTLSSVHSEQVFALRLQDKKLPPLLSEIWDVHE
# In short: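 HepG2 cells transiently transfected with GAL4-UAS reporter units for chimeric NR-Gal4 proteins, dosed for 24 h. Reporter transcripts measured by RT-PCR and capillary electrophoresis; gain-of-signal fitting relative to DMSO.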
# [5] = biological target: Hepatocyte nuclear factor 4-alpha (Homo sapiens) (UniProt P41235); assay: ATG_HNF4a_TRANS: Attagene TRANS-FACTORIAL HepG2 Assay for human Hepatocyte Nuclear Factor 4 alpha (HNF4a) (AID 2282982; active means hit-call score of the fitted dose curve at least 0.9, where 1 is the maximum); conditions: HepG2 HNF4a transactivation reporter, mRNA readout
# In short: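 HepG2 cells transiently transfected with HNF4a-Gal4 chimera and GAL4-UAS reporter units, dosed for 24 h. Reporter mRNA measured by RT-PCR, fluorescent primer extension and capillary electrophoresis; gain-of-signal fitted relative to DMSO.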
# [6] = ATG_M_06_TRANS: Attagene TRANS-FACTORIAL HepG2 Assay for M06 Transcription Factor (Internal Marker) (AID 2282983; active means hit-call score of the fitted dose curve at least 0.9, where 1 is the maximum); conditions: HepG2 Attagene TRANS M06 internal marker reporter
# In short: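 Cells: HepG2, transient multi-reporter transfection. Exposure: 24 h. Detection: RT-PCR, 6-FAM labelling, HpaI digestion (2 h, 37 °C), capillary electrophoresis. Baseline: DMSO.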
# [7] = biological target: Nuclear receptor subfamily 4 group A member 2 (Homo sapiens) (UniProt P43354); assay: ATG_NURR1_TRANS: Attagene TRANS-FACTORIAL HepG2 Assay for human Nuclear Receptor Related Protein 1 (NURR1) (AID 2282985; active means hit-call score of the fitted dose curve at least 0.9, where 1 is the maximum); conditions: HepG2 Attagene TRANS reporter, mRNA readout
# Nuclear receptor subfamily 4 group A member 2 (Homo sapiens), sequence (P43354 whole entry, looked up, the tested form may be a part): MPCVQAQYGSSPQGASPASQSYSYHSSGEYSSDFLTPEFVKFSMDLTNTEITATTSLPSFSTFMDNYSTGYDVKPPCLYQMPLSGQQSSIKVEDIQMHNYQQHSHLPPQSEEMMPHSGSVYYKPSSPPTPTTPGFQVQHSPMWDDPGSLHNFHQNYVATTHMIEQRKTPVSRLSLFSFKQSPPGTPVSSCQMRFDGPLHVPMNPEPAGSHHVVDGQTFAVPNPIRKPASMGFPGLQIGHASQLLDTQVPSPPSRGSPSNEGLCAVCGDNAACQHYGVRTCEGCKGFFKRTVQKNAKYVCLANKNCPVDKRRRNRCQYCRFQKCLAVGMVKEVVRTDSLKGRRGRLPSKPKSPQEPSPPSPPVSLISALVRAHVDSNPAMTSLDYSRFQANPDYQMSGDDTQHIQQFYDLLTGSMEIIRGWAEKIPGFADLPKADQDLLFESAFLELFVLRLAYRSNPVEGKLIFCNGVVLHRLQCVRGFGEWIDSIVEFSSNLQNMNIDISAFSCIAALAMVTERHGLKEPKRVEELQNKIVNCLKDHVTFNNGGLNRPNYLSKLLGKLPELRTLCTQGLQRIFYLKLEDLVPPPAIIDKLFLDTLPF
# In short: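 HepG2 cells transiently transfected with NURR1-Gal4 chimera and GAL4-UAS reporter units; after 24 hr compound exposure, reporter mRNA quantified by RT-PCR and capillary electrophoresis; gain of signal fitted against DMSO.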
# [8] = biological target: Transcriptional activator Myb (Homo sapiens) (UniProt P10242); assay: ATG_Myb_CIS: Attagene CIS-FACTORIAL HepG2 Assay for human Myeloblastosis (Myb) Proto-Oncogene Transcription Factor (AID 2282986); conditions: HepG2 Attagene CIS-FACTORIAL Myb reporter transcription; actives raise or lower the signal
# Transcriptional activator Myb (Homo sapiens), sequence (P10242 whole entry, looked up): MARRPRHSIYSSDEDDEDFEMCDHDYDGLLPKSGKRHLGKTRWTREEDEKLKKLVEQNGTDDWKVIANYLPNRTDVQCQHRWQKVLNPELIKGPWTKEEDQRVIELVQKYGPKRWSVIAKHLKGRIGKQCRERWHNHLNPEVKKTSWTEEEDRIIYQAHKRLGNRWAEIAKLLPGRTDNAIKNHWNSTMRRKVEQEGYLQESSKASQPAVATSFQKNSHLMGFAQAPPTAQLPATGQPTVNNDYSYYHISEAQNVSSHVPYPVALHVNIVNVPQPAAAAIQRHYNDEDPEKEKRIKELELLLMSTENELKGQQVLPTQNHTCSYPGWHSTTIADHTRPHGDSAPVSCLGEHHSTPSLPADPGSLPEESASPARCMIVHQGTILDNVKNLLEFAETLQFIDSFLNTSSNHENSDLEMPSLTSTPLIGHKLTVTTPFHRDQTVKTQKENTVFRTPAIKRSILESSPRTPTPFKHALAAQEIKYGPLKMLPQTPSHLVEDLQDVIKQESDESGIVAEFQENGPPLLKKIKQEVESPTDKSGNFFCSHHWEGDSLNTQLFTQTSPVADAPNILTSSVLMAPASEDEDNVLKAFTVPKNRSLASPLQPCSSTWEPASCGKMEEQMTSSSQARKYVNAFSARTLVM
# In short: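 Transiently transfected HepG2 cells, treated 24 h. Reporter mRNA quantified by RT-PCR/capillary electrophoresis; bidirectional fit relative to DMSO.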
# [9] = biological target: Nuclear respiratory factor 1 (Homo sapiens) (UniProt Q16656); assay: ATG_NRF1_CIS: Attagene CIS-FACTORIAL HepG2 Assay for human Nuclear Respiratory Factor 1 (NRF1) Orphan Gene (AID 2282987); conditions: HepG2 NRF1 cis-element reporter, Attagene multiplex; actives raise or lower the signal
# Nuclear respiratory factor 1 (Homo sapiens), sequence (Q16656 whole entry, looked up, the tested form may be a part): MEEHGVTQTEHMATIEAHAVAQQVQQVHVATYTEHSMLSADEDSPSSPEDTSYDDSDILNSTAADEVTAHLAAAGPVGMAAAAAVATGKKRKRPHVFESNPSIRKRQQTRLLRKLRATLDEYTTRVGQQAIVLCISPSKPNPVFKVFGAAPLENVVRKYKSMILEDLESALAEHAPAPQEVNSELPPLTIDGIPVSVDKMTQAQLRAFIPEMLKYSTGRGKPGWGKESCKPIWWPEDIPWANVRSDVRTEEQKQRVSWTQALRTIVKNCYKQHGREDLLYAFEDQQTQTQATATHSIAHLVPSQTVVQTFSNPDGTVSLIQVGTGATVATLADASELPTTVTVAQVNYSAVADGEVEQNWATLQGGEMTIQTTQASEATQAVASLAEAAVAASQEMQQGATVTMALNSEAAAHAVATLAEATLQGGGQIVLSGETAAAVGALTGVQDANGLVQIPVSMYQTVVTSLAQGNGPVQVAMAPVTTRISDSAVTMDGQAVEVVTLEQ
# In short: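 Cells (HepG2, transient MRTU transfection) are exposed to compound for 24 h, then RNA isolated and reporter mRNA amplified and fluorescently labelled. Fragments are separated by capillary electrophoresis; signal change is fitted bidirectionally relative to DMSO.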
# [10] = ATG_NFI_CIS: Attagene CIS-FACTORIAL HepG2 Assay for human Nuclear Factor I (NFI) (AID 2282989); conditions: HepG2 cis-regulatory reporter, NFI response element transcription; actives raise or lower the signal
# In short: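 Read-out: reporter mRNA via RT-PCR plus capillary electrophoresis with fluorescence detection. Transiently transfected HepG2 (endogenous TF activity on cis promoters), 24 h compound exposure; gain or loss of signal fitted against DMSO.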
# [11] = biological target: Myc proto-oncogene protein (Homo sapiens) (UniProt P01106); assay: ATG_Myc_CIS: Attagene CIS-FACTORIAL HepG2 Assay for human Myelocytomatosis (Myc) Proto-Oncogene Transcription Factor (AID 2282990); conditions: HepG2, Attagene cis-reporter transcription factor activity; actives raise or lower the signal
# Myc proto-oncogene protein (Homo sapiens), sequence (P01106 whole entry, looked up): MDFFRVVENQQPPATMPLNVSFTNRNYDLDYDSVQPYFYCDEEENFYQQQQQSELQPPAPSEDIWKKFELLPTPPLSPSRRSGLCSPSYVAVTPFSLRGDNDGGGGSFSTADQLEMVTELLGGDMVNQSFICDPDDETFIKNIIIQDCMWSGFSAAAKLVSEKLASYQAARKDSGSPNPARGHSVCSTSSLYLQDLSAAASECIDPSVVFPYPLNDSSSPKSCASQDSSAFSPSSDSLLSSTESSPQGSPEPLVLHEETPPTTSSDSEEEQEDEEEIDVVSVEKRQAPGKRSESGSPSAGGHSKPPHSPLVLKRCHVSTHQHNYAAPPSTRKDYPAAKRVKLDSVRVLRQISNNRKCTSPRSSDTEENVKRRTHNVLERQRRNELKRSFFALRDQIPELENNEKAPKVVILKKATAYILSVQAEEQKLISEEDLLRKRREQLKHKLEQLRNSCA
# In short: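 Transiently transfected HepG2 cells bearing cis-promoter reporter units for endogenous transcription factors; 24 h exposure. Reporter mRNA measured by RT-PCR, 6-FAM primer extension, HpaI cut and capillary electrophoresis; bidirectional fit relative to DMSO.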
# [12] = ATG_NF_kB_CIS: Attagene CIS-FACTORIAL HepG2 Assay for human Nuclear Factor Kappa B (NF-kB) (AID 2282991); conditions: HepG2 Attagene cis-factorial NF-kB reporter mRNA; actives raise or lower the signal
# In short: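 Measures mRNA induction of an NF-kB-responsive cis-element reporter in HepG2 cells transfected with multiple reporter units, sampled 24 h post-dosing; quantified by fluorescence after RT-PCR and capillary electrophoresis, fitted for activation or inhibition against DMSO.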
# [13] = ATG_NRF2_ARE_CIS: Attagene CIS-FACTORIAL HepG2 Assay for human Nuclear Factor Erythroid 2 Related Factor 2 (NFR2) response to Antioxidant Response Elements (ARE) (AID 2282992); conditions: HepG2 Attagene ARE/NRF2 reporter, transcription factor activity; actives raise or lower the signal;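 on AC50: reporter mRNA level measured by RT-PCR and capillary electrophoresis fluorescence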
# In short: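 Cis-factorial assay: transfected HepG2 reporter library, 24 h dosing, mRNA readout via RT-PCR/CE; DMSO-referenced bidirectional analysis.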
# [14] = ATG_Oct_MLP_CIS: Attagene CIS-FACTORIAL HepG2 Assay for human Octamer-Binding Transcription Factor (Oct) (AID 2282993); conditions: HepG2 Attagene cis-factorial Oct reporter, mRNA; actives raise or lower the signal
# In short: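 Read-out: reporter mRNA via RT-PCR plus capillary electrophoresis of 6-FAM-labelled fragments. Transiently transfected HepG2, 24 h exposure, endogenous TF activity on cis elements. Gain or loss of signal fitted relative to DMSO.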
# [15] = biological target: Cellular tumor antigen p53 (Homo sapiens) (UniProt P04637); assay: ATG_p53_CIS: Attagene CIS-FACTORIAL HepG2 Assay for human p53 Transcription Factor (AID 2282994); conditions: HepG2 p53 cis-element reporter, Attagene mRNA; actives raise or lower the signal
# Cellular tumor antigen p53 (Homo sapiens), sequence (P04637 whole entry, looked up): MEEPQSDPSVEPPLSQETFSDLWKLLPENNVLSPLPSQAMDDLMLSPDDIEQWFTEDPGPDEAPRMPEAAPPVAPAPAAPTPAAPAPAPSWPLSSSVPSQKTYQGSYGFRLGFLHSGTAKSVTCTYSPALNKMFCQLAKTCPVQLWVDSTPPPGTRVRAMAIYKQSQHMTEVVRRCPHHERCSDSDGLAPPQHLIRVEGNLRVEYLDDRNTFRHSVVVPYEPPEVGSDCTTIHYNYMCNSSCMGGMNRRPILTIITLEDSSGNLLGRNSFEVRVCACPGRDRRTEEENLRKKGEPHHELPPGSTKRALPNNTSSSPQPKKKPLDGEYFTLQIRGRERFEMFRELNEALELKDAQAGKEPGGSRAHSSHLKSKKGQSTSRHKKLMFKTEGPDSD
# In short: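 Using HepG2 hepatoma cells carrying cis-acting multiplexed reporters, mRNA induction is detected after a 24 h exposure. Gain- and loss-of-signal responses are fitted relative to DMSO-treated cells.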
# [16] = ATG_M_32_TRANS: Attagene TRANS-FACTORIAL HepG2 Assay for M32 Transcription Factor (Internal Marker) (AID 2282984; active means hit-call score of the fitted dose curve at least 0.9, where 1 is the maximum;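 further: transcript level of a background control reporter unit measured by RT-PCR and capillary electrophoresis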); conditions: HepG2 Attagene TRANS M32 internal marker reporter
# In short: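 HepG2 cells transiently transfected with GAL4-UAS reporter units, dosed for 24 hours. Reporter mRNA quantified by RT-PCR, 6-FAM labelling, HpaI digestion and capillary electrophoresis; internal-marker signal fitted upward relative to DMSO.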
# [17] = BSK_3C_TissueFactor: BioMAP Diversity Plus: 3C Assay for Tissue Factor Biomarker Activity (AID 2282997); conditions: BioMAP 3C HUVEC, tissue factor biomarker readout; actives raise or lower the signal
# In short: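 Dosing of human umbilical vein endothelial cells preceded a 24 h incubation. Tissue Factor was then read by ELISA, with increases and decreases both scored relative to DMSO controls.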
# [18] = BSK_3C_uPAR: BioMAP Diversity Plus: 3C Assay for Urokinase-type plasminogen activator receptor (uPAR) Biomarker Activity (AID 2282998); conditions: BioMAP 3C HUVEC, uPAR biomarker ELISA; actives raise or lower the signal
# In short: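 HUVEC primary cells; 24 h post-dose; uPAR by ELISA; gain or loss of signal fitted bidirectionally vs DMSO baseline.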
# [19] = BSK_3C_VCAM1: BioMAP Diversity Plus: 3C Assay for Vascular cell adhesion molecule 1 (VCAM1) Biomarker Activity (AID 2282999); conditions: BioMAP 3C HUVEC, VCAM1 ELISA, cytokine-stimulated; actives raise or lower the signal
# In short: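 Human umbilical vein endothelial cells (3C system), biomarker read by ELISA 24 h after dosing; bidirectional fit against DMSO baseline. Cytotoxicity tracked by SRB total-protein staining in parallel cultures at biomarker time.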
# [20] = BSK_4H_Eotaxin3: BioMAP Diversity Plus: 4H Assay for Eotaxin 3 Biomarker Activity (AID 2283000); conditions: primary human endothelial cells (HUVEC); actives raise or lower the signal;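 on outcome: CCL26 protein level quantified by ELISA in parallel with SRB cytotoxicity check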
# In short: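 Human umbilical vein endothelial cells (BSK_4H system) dosed with test chemical; Eotaxin-3 (CCL26) measured by ELISA 24 h after dosing. Bidirectional curve fitting relative to DMSO negative control as baseline.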
structure (smiles),measurement,setting,value
CC(C)(C)OC(=O)c1ccc(O)cc1,outcome,[1],inactive
same,outcome,[2],inactive
same,outcome,[3],inactive
same,outcome,[4],inactive
same,outcome,[5],inactive
same,outcome,[6],inactive
same,outcome,[7],inactive
same,outcome,[8],inactive
same,outcome,[9],inactive
same,outcome,[10],inactive
same,outcome,[11],inactive
same,outcome,[12],inactive
same,AC50,[13],35 µM (active)
same,AC50,[14],100 µM (active)
CCc1cc(Cc2cc(CC)cc(C(C)(C)C)c2O)c(O)c(C(C)(C)C)c1,outcome,[1],inactive
same,outcome,[2],inactive
same,outcome,[3],inactive
same,outcome,[4],inactive
same,outcome,[6],inactive
same,AC50,[10],13.5 µM (active)
same,outcome,[11],inactive
same,AC50,[12],17.4 µM (active)
same,AC50,[13],7.08 µM (active)
same,AC50,[14],16.3 µM (active)
same,outcome,[15],inactive
CCOC(=O)[C@@H](C)Oc1ccc(Oc2nc3ccc(Cl)cc3o2)cc1,outcome,[1],inactive
same,outcome,[2],inactive
same,outcome,[3],inactive
same,outcome,[4],inactive
same,outcome,[6],inactive
same,outcome,[16],inactive
same,outcome,[7],inactive
same,outcome,[9],inactive
same,outcome,[10],inactive
same,outcome,[11],inactive
same,AC50,[13],39.9 µM (active)
same,outcome,[14],inactive
same,outcome,[15],inactive
O=C(Nc1ccc2c(c1)Cc1ccccc1-2)C(F)(F)F,outcome,[1],inactive
same,outcome,[2],inactive
same,outcome,[3],inactive
same,outcome,[4],inactive
same,outcome,[5],inactive
same,outcome,[6],inactive
same,outcome,[16],inactive
same,outcome,[7],inactive
same,outcome,[8],inactive
same,outcome,[9],inactive
same,outcome,[10],inactive
same,outcome,[11],inactive
same,outcome,[12],inactive
same,AC50,[13],24.8 µM (active)
same,AC50,[14],24.5 µM (active)
same,outcome,[15],inactive
Cc1ccc(S(=O)(=O)Oc2ccc(N=Nc3ccc(-c4ccc(N=Nc5c(O)ccc6cc(S(=O)(=O)O)cc(S(=O)(=O)O)c56)c(C)c4)cc3C)cc2)cc1,outcome,[1],inactive
same,outcome,[2],inactive
same,outcome,[3],inactive
same,outcome,[4],inactive
same,outcome,[16],inactive
same,outcome,[7],inactive
same,outcome,[9],inactive
same,outcome,[11],inactive
same,outcome,[14],inactive
same,outcome,[15],inactive
CCOC(=O)CN,outcome,[1],inactive
same,outcome,[2],inactive
same,outcome,[3],inactive
same,outcome,[5],inactive
same,outcome,[6],inactive
same,outcome,[8],inactive
same,outcome,[9],inactive
same,outcome,[11],inactive
same,outcome,[13],inactive
same,outcome,[14],inactive
same,outcome,[15],inactive
CC(C=O)Cc1ccc(C(C)(C)C)cc1 (stereo unspecified),outcome,[1],inactive
same,outcome,[2],inactive
same,outcome,[3],inactive
same,outcome,[4],inactive
same,outcome,[6],inactive
same,outcome,[16],inactive
same,outcome,[8],inactive
same,outcome,[9],inactive
same,outcome,[11],inactive
same,AC50,[13],26.4 µM (active)
same,outcome,[14],inactive
same,outcome,[15],inactive
same,AC50,[17],31.1 µM (active)
same,AC50,[18],32.9 µM (active)
same,AC50,[19],36.4 µM (active)
same,AC50,[20],36 µM (active)
C=CC(C)(O)CCC=C(C)C (stereo unspecified),outcome,[1],inactive
same,outcome,[2],inactive
same,outcome,[3],inactive
same,outcome,[4],inactive
same,outcome,[6],inactive
same,outcome,[16],inactive
same,outcome,[7],inactive
same,outcome,[8],inactive
same,outcome,[9],inactive
same,outcome,[10],inactive
same,outcome,[11],inactive
same,outcome,[13],inactive
same,outcome,[14],inactive
same,outcome,[17],inactive
same,outcome,[18],inactive
same,outcome,[19],inactive
same,AC50,[20],0.149 µM (active)
same,outcome,[20],inactive
O=C(CC(=O)c1ccccc1)c1ccccc1,outcome,[1],inactive
same,outcome,[2],inactive
same,outcome,[4],inactive
same,outcome,[6],inactive
same,outcome,[16],inactive
same,AC50,[8],100 µM (active)
same,AC50,[9],176 µM (active)
same,AC50,[10],100 µM (active)
same,AC50,[11],100 µM (active)
same,AC50,[13],3.43 µM (active)
same,AC50,[14],59 µM (active)
same,outcome,[15],inactive
